For one sequence, binding signal results are on record in PMC7862700, “An all-to-all approach to the identification of sequence-specific readers for epigenetic DNA modifications on cytosine”.

Holding throughout (assay): DAPPL (digital affinity profiling via proximity ligation, sequencing); 10 mM Tris-HCl pH 7.5, 50 mM NaCl, 1 mM DTT, 4% glycerol, room temperature, 30 min; GST-TFs on glutathione beads, 16-mer random dsDNA library, 0.1% formaldehyde crosslink after washing; high values mean tight binding
Holding throughout (settings): protein: recombinant; tags: N-terminal GST; dsDNA, one strand shown

One experiment deals with T1, ELK1 (Homo sapiens, UniProt P19419 1-428).
T1 sequence: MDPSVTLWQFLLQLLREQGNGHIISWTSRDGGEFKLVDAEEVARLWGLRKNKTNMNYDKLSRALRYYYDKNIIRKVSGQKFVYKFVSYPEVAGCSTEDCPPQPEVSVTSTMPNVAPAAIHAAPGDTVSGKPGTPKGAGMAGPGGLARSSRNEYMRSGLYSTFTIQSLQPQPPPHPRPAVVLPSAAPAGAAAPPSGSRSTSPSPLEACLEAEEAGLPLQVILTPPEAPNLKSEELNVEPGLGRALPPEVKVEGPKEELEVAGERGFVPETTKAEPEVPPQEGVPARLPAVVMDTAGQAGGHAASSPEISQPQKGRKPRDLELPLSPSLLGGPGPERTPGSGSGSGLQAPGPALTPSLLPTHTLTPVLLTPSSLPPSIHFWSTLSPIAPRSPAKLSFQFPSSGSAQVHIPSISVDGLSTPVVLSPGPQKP
The method in brief:
(§1)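 Binding signal is given per hexamer as its read frequency for a factor divided by its frequency in the tag-only sample. GST-fused human transcription factors were expressed in yeast, captured on glutathione beads, barcoded with DNA and pooled with that sample, then incubated with 200 nmole of a 16-mer random double-stranded DNA library in Tris/NaCl/DTT/glycerol buffer for 30 min at room temperature. The pools were then washed, crosslinked, proximity-ligated, amplified by PCR and sequenced on an Illumina NextSeq500.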

The target of another experiment is T2, GABPA (Homo sapiens, UniProt Q06546 1-454).
T2 sequence: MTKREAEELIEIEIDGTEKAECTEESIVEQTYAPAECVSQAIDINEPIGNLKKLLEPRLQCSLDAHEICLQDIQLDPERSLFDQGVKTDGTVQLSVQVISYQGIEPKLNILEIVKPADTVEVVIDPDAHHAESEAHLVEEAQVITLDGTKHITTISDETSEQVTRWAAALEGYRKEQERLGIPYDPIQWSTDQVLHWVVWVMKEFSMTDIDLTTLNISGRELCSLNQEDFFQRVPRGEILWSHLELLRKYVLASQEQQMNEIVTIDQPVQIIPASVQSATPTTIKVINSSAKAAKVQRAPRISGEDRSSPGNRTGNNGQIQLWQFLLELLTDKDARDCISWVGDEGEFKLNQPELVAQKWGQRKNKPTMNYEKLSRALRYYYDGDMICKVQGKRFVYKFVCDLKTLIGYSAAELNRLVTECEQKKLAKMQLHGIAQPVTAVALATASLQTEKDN
The method in brief:
as §1

In the next experiment the target is T3, ERG (Homo sapiens, UniProt P11308 1-479).
T3 sequence: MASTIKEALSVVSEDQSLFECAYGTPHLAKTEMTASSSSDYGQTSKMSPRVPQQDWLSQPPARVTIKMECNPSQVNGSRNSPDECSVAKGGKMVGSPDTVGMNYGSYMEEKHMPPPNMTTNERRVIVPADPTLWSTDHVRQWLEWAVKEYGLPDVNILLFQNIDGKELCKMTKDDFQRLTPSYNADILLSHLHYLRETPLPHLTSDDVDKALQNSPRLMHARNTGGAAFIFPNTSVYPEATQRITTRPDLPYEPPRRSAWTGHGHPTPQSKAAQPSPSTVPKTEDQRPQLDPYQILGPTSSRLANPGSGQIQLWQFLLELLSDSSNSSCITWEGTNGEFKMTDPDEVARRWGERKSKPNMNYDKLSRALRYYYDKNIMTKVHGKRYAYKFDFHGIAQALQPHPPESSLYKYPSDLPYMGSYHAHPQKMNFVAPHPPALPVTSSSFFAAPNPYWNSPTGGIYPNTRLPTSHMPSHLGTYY
The method in brief:
as §1

The target of a further experiment is T4, EHF (Homo sapiens, UniProt Q9NZC4 1-300).
T4 sequence: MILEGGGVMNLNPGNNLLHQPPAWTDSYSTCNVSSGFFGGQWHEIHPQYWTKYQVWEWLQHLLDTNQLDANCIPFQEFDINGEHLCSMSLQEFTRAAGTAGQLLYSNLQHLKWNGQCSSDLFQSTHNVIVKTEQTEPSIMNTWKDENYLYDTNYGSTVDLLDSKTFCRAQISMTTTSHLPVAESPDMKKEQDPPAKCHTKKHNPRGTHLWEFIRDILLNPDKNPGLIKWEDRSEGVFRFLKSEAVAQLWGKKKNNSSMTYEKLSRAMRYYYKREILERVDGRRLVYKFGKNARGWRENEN
The method in brief:
as §1

The next experiment deals with SPIB (Homo sapiens, UniProt Q01892 1-262). An outline of the steps: as §1
Sequence of SPIB (Q01892 whole entry): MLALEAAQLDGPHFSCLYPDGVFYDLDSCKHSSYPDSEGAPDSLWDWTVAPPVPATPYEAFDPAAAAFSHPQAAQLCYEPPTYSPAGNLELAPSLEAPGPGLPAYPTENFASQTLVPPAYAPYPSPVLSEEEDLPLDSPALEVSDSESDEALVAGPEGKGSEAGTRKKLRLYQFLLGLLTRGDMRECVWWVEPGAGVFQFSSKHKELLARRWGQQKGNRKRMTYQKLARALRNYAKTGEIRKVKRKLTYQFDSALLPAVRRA
The target in another experiment is T5, ELK4 (Homo sapiens, UniProt P28324-2 1-405).
T5 sequence: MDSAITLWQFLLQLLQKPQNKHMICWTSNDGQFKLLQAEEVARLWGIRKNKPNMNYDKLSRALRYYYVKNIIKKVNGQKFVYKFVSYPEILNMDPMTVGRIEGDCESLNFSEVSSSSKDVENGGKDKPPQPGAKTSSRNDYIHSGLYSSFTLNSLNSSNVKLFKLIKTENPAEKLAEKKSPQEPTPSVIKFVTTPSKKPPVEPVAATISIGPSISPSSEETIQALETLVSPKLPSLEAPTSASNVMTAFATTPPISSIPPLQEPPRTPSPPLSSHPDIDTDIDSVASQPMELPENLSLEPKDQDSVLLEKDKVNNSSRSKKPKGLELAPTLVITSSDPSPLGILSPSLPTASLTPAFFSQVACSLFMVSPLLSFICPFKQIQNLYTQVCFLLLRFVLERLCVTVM
An outline of the steps:
as §1

In the next experiment the target is T6, ETV2 (Homo sapiens, UniProt O00321 1-342).
T6 sequence: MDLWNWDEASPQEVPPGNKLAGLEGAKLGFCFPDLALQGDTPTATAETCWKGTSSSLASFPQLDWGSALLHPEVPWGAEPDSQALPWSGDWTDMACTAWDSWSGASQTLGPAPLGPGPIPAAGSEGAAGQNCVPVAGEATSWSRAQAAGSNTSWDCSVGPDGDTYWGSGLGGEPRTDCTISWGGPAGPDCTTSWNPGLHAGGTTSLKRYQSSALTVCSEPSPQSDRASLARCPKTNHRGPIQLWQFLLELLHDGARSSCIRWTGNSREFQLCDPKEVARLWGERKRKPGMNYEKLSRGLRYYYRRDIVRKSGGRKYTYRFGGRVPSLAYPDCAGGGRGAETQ
An outline of the steps: as §1

The next experiment concerns the target ETV1 (Homo sapiens, UniProt P50549 1-477). An outline of the steps:
as §1

In a further experiment the target is T7, ERF (Homo sapiens, UniProt P50548 1-548).
T7 sequence: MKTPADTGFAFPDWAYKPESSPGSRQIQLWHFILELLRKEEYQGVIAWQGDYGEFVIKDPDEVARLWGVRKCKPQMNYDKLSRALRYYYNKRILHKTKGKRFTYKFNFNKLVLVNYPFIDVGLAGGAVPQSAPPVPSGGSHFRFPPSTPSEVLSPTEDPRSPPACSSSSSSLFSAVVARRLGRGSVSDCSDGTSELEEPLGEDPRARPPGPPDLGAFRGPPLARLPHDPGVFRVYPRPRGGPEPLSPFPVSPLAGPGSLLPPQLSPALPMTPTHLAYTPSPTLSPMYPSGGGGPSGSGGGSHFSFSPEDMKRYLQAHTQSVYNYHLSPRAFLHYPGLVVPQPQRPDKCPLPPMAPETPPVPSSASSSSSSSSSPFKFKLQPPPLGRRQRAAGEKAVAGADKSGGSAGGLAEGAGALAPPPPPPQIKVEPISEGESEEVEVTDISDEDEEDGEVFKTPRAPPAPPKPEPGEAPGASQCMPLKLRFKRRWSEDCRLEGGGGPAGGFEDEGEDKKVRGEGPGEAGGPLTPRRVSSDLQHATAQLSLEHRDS
An outline of the steps: as §1

In the next experiment the target is T8, ETV3L (Homo sapiens, UniProt Q6ZN32 1-361).
T8 sequence: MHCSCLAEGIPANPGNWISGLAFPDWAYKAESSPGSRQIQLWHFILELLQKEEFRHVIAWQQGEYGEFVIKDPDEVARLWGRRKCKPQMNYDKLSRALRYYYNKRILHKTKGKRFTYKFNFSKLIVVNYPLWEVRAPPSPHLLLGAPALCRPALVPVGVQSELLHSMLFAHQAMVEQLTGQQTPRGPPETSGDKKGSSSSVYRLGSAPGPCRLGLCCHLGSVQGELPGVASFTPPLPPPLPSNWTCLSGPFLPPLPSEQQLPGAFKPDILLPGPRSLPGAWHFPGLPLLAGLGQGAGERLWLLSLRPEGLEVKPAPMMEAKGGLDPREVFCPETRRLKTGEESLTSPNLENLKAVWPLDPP
The method in brief:
as §1

The target of the next experiment is T9, ETV7 (Homo sapiens, UniProt Q9Y603 1-341).
T9 sequence: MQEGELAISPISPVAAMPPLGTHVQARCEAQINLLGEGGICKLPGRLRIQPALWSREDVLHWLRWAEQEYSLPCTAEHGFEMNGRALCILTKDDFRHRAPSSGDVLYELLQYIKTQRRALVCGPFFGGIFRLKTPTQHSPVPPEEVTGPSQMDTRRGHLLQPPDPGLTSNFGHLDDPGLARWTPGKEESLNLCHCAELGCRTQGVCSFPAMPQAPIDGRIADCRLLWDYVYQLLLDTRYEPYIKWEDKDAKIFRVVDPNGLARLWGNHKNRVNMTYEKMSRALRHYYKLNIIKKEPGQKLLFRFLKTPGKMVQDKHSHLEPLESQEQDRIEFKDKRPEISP
An outline of the steps: as §1

For another experiment, the target named is T10, ELF5 (Homo sapiens, UniProt Q9UKW6-2 1-255).
T10 sequence: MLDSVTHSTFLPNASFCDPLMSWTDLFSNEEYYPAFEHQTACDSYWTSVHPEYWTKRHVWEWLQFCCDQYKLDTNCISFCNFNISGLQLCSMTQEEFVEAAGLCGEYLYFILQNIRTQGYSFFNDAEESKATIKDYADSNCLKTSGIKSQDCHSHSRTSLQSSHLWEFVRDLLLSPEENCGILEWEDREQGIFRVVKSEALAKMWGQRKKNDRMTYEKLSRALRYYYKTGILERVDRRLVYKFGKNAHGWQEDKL
An outline of the steps: as §1

Sequence of ETV1 (P50549 whole entry): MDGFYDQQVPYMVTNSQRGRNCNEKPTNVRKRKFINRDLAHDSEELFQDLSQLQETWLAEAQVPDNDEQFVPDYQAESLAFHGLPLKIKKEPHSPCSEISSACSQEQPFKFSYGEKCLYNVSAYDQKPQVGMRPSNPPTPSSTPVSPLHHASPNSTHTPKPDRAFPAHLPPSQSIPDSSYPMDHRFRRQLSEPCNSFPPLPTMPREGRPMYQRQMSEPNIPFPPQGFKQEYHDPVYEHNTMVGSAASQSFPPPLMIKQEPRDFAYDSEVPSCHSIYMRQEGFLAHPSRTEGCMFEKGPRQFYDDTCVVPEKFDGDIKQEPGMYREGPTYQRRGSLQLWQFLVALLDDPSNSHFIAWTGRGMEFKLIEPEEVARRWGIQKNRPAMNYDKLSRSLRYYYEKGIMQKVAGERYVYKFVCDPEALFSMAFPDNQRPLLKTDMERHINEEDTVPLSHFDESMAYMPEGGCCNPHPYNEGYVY

For GATTGC, the binding signal was 1.06 fold enrichment (6-mer frequency, TF over GST control) in the experiment with ELK1; 1.04 fold enrichment (6-mer frequency, TF over GST control) in the experiment with GABPA; 1.01 fold enrichment (6-mer frequency, TF over GST control) with ERG; 1.02 fold enrichment (6-mer frequency, TF over GST control) with EHF; 1.05 fold enrichment (6-mer frequency, TF over GST control) with SPIB; 1.04 fold enrichment (6-mer frequency, TF over GST control) in the experiment with ELK4. In addition, the binding signal in the experiment with ETV2 was 1.09 fold enrichment (6-mer frequency, TF over GST control); with ETV1 it was 1.02 fold enrichment (6-mer frequency, TF over GST control); with ERF, 1.02 fold enrichment (6-mer frequency, TF over GST control); with ETV3L, 1.02 fold enrichment (6-mer frequency, TF over GST control); with ETV7, 1.03 fold enrichment (6-mer frequency, TF over GST control); with ELF5, 1 fold enrichment (6-mer frequency, TF over GST control).
